Bioassay records as filed in PubChem BioAssay.
Pf growth 48h = inhibits P. falciparum growth in the first generation, 48 h. AID 504832. 5.9% of 310,000 active. P. falciparum luciferase growth in erythrocytes, 48 h. Potency, µM (titrated, usually from 28.7 µM), without a hit: top-dose activity change, negative = inhibition, hits mostly inhibitors; note: % is set by controls: 0 for no effect and ±100 for the full control effect
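Erythrocytes infected with P. falciparum carrying an integrated firefly luciferase reporter (2% hematocrit, 0.1% parasitemia final) were exposed to compounds in RPMI 1640 with 0.5% Albumax at 37 C, 5% CO2. Growth inhibition was scored as reduced luminescence.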
Vaccinia mCherry = inhibitors of vaccinia virus infection (mCherry reporter signal); Vaccinia virus mCherry reporter infection, fluorescence; Potency, µM (titrated, usually from 36.5 µM), inactives show top-dose activity change, negative = inhibition, usual class: inhibitors; 0.63% of 310,000 active; AID 720579; calls by dose curve; tested in A549 cells; note: % is set by controls: 0 for no effect and ±100 for the full control effect; nearly all actives have a fitted effect of over 35% in size
VACV Venus inh = vaccinia inhibition (Venus reporter) | Vaccinia virus Venus reporter expression, fluorescence | 0.46% of 330,000 active | Potency, µM (highest dose often 36.5 µM), for the others: at the highest dose activity change, negative = inhibition, most hits filed as inhibitors | AID 720580; calls by dose curve; tested in A549 cells; note: % is set by controls: 0 for no effect and ±100 for the full control effect; nearly all actives have a fitted effect of over 30% in size
NS1 function inh = inhibitors of influenza NS1 protein function; 0.4% of 270,000 active; Potency, µM (highest dose often 46.1 µM), inactives show at the highest dose activity, positive = more growth; AID 2326; calls by dose curve; note: actives are rising curves; nearly all actives have a fitted effect of over 50% in size
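OD600 was taken as the measure of yeast growth restored by compound in an NS1-expressing S. cerevisiae strain. Cells had been washed out of glucose medium and diluted 1:100 into galactose -URA medium, pH 6.0.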
HCV inh = inhibitors of hepatitis C virus infection. AID 651820. Potency, µM (series often up to 41.8 µM), inactives show at the top dose activity change, negative = inhibition, actives largely listed as inhibitors. Huh7.5.1 HCVcc-Cre infection, luciferase reporter, 44 h. 3.4% of 340,000 active; note: % is set by controls: 0 for no effect and ±100 for the full control effect
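Whole-lifecycle infectious HCVcc-Cre system; cells 1,000/well, compound then virus (~0.5 moi) added 4 h after plating, 44 h culture. Luciferase read 15 sec following 15 min substrate incubation, room temp.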
Pf growth 96h = P. falciparum growth inhibition at 96 hour, primary screen for plastid delayed-death inhibitors | P. falciparum luciferase reporter growth, 96 h | Potency, µM (series often up to 28.7 µM), for the others: top-dose activity change, negative = inhibition, hits mostly inhibitors | 6.9% of 320,000 active | AID 504834; note: % is set by controls: 0 for no effect and ±100 for the full control effect
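Cell-based qHTS: luciferase-tagged P. falciparum in erythrocytes (2% hematocrit, 0.05% parasitemia final) incubated with compounds for 96 hours, 37 C, 5% CO2; luciferase detection reagent then added and luminescence measured.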
Starred values were filed as active, the others as inactive; i = inactive; ? = inconclusive; nt = not tested or not shown; [ ] = remark or other dose. In the library only some 11% were active in any assay of this set; here they are far more common. Unless noted, calls come from the whole dose curve; as a rule, active = well fitted inhibition curve with a large enough effect; inconclusive = small, poorly fitted or top-dose-only effect, or another doubt; inactive = no such curve, though single readings can be large or run the other way. Potency is the fitted concentration of half-maximal effect.

SMILES	Pf growth 48h	Vaccinia mCherry	VACV Venus inh	NS1 function inh	HCV inh	Pf growth 96h
COc1ccccc1NC(=S)N1CCC(NC(=O)c2ccco2)CC1	20%	i	-20%	3%	6%	48%
CCOC(=O)c1oc2c(CN3CCN(C)CC3)c(O)ccc2c(=O)c1-c1ccccc1OC	-3%	7%	-5%	-7%	1%	9.3µM*
Cc1ccc2c(CN(Cc3ccccc3)Cc3ccccc3)cc(=O)oc2c1	nt	i	-6%	nt	nt	nt
COc1cccc(C(c2nnnn2C(C)(C)C)N2CCN(C/C=C/c3ccccc3)CC2)c1OC (stereo not drawn)	nt	13%	-17%	nt	nt	nt
Cc1ccc(N2C(=O)c3ccccc3C2C(=O)c2ccc(O)cc2O)cc1 (stereo not drawn)	3%	i	-17%	-2%	-3%	-20%
COc1ccc(CCNC(=O)c2ccc(Cl)c(S(=O)(=O)N(C)c3ccccc3)c2)cc1	?	-22%	?	0%	3.5µM*	10µM*
CCOC(=O)c1c(CSc2ccccc2)oc2cc(Br)c(O)c(CN(C)C)c12	2.6µM*	-16%	-19%	5%	?	?
O=C(CC(=O)N/N=C/c1ccccc1)NCc1ccccc1	0%	i	-3%	10%	7%	10µM*
COCc1nnc(NC(=O)c2ccco2)s1	18%	nt	nt	-12%	19%	nt
CCN(CC(=O)Nc1c(F)cccc1F)C(=O)Cc1ccc(OC)c(S(=O)(=O)N2CCOCC2)c1	-2%	-12%	3%	nt	3%	0%
COc1ccc(S(=O)(=O)N2CCOCC2)cc1NC(=O)c1ccc(Cl)cc1	-12%	i	-12%	nt	65%	8.3µM*
O=C(NC1CCN(Cc2ccccc2)C1)c1cc(S(=O)(=O)N2CCOCC2)ccc1Cl (stereo not drawn)	-18%	nt	nt	nt	14%	-10%
COc1ccccc1-c1c(C)nn2c(-c3ccccc3)cc(C)nc12	?	-12%	?	1%	5µM*	?
CNC(=S)N1C2CCCC1CC(NC(=O)c1ccc(C)cc1)C2 (stereo not drawn)	nt	nt	nt	nt	17%	nt
CN1C(=O)CC(Sc2ccccc2C(=O)O)C1=O (stereo not drawn)	47%	nt	nt	-5%	22%	94%
Cc1ccc(C)c(S(=O)(=O)N2CCN(C(=O)/C=C/c3ccco3)CC2)c1	?	nt	nt	nt	-5%	-91%
Cc1cccc(C)c1NC(=O)CN(C)CCc1ccccc1	nt	24%	1%	nt	nt	nt
COc1ccc2[nH]c(C)c(CCNC(=S)Nc3ccc(F)cc3)c2c1	?	-11%	-9%	nt	-22%	?
Cc1cc(OCC(=O)NC(Cc2c[nH]c3ccccc23)C(=O)O)ccc1Cl (stereo not drawn)	nt	-11%	-6%	nt	nt	nt
CN(C)c1ccccc1C(=O)N1CCCC(Nc2ccc(F)cc2)C1 (stereo not drawn)	-9%	i[7.34 µM]	13%[7.34 µM]	-4%	13%	13µM*
COc1ccc(-c2cc(-c3c(O)c(OC)c4occc4c3OC)[nH]n2)cc1	nt	nt	nt	13%	32µM*	nt
Cc1ccc(C(=O)NC(=S)Nc2ccc(N3CCOCC3)cc2)cc1C	-3%	-24%	-14%	8%	7.9µM*	?
CCOC(=O)C1=C(c2ccccc2)N2CCS(=O)(=O)N=C2S1	-1%	-1%	-7%	9%	-3%	10µM*
CCc1ccccc1NC(=S)N=Nc1c(O)n(C)c2ccc(S(=O)(=O)N3CCOCC3)cc12	3.3µM*	i	-11%	?	-27%	1.9µM*
COc1ccc(-c2cn(-c3ccc(C)c(Cl)c3)c(=S)[nH]2)cc1OC	10µM*	?	-26%	8%	?	63%
CCc1c(C)c2ccc(OCC(=O)N(C)C)c(C)c2oc1=O	4%	nt	nt	-17%	-22%	?
N#CCCN/N=C(/Cc1nc2ccccc2[nH]1)c1cccc(Cl)c1	10µM*	-1%	4%	11%	?	nt
